The campaign covered roughly 52,000 compounds. About 1,700 (3.3%) were called active. Shown is part of a subset that was picked to be rich in actives. A number with no mark means an inactive call. Cut-off read from the data, not from the text of the source: active = survival mostly below about 52% (no sharp cut-off); inactive = mostly above about 56%.
system: Wild type; assay: S. aureus survival, RN4220 and DeltatarO strains – OD600, teichoic acid synthesis inhibitors, primary screen (AID 463173); conditions: S. aureus RN4220 wild type/DeltatarO growth, OD600, 18 h, active compounds read low, screened at 18.75 µg/mL (by protocol)

SMILES | survival
COc1ccc(NC(=O)C2CCC(CNS(=O)(=O)c3cccc4nsnc34)CC2)cc1OC (stereo not drawn) | 87%
Cc1ccccc1Cn1nnc2c(=O)[nH]c(C3CCN(C(=O)c4ccccc4)CC3)nc21 | 25%
COc1ccccc1C(=O)Nc1ccccc1C(=O)OCc1cc(=O)n2ccsc2n1 | -6% (active)
COc1ccc(OC)c(CNC(=O)C2CCN(S(=O)(=O)c3cn(C)cn3)CC2)c1 | 82%
CCOC(=O)c1cc(S(=O)(=O)Nc2ccc(OC)c(Cl)c2)[nH]n1 | -6% (active)
Cc1ccc(Cn2c(CNS(=O)(=O)c3ccc(F)c(Cl)c3)nc3cccnc32)cc1 | 134%
Cc1ccccc1C(=O)Nc1ccc2c(c1)CCCN2C(=O)c1cccs1 | 77%
CCOC(=O)C1CCN(c2cc(C)c(C#N)c3nc4ccccc4n23)CC1 | 99%
CCCCCOC(=O)CSc1ncnc2sc3c(c12)CCC(C)C3 (stereo not drawn) | -1% (active)
Cc1cccc2cc(C#N)c(SCC(=O)NCC3CCCO3)nc12 (stereo not drawn) | 103%
CCC(=O)n1c2c(c3ccccc31)Nc1ccccc1N2 | 105%
CCCCCNC(=O)CCCCCn1c(=O)[nH]c2ccsc2c1=O | 62%
Cc1ccc(C2=Nc3ccccc3N(CC(=O)Nc3ccccc3F)C(=O)C2)cc1C | 83%
CCCCCCn1c(/C=C/c2ccccc2)nc2ccccc21 | 0% (active)
CCOC(=O)c1c(Nc2ccc(OC)cc2)nnc(-c2ccccc2)c1-c1ccccc1 | 5% (active)
Cc1nc2c(cnn2-c2ccccc2)c(=O)n1-c1ccccc1 | 126%
Cc1ccc(NC(=O)CSc2nc3nc(C)c(Cc4ccccc4)c(C)n3n2)cc1 | 47%
COc1ccc(CNS(=O)(=O)c2cc(Br)cc3c2N(C(C)=O)C(C)C3)cc1 (stereo not drawn) | 138%
COc1ccc(NC(=O)NC2COc3ccccc3C2)cc1Cl (stereo not drawn) | 65%
O=C(Nc1ccc(Br)cc1)c1ccc(F)c(S(=O)(=O)NC2CCCCCC2)c1 | 56%
CC(C)Oc1ccc(CNC(=O)c2ccc3c(c2)N(C)C(=O)C2CCCCN32)cc1 (stereo not drawn) | 10% (active)
Cc1ccc(S(=O)(=O)Nc2nc3n(n2)C(c2ccc(Cl)cc2)C=C(c2ccccc2)N3)cc1 (stereo not drawn) | -4% (active)
CC(=O)c1ccc(C(=O)N(Cc2cccnc2)c2nc3c(Cl)cccc3s2)cc1 | 119%
CCN(CCCNC(=O)CSc1cc(=O)n(C)c2ccccc12)c1ccccc1 | 77%

SMILES | survival
COc1ccc(Br)cc1S(=O)(=O)Nc1cc(-c2cn3ccccc3n2)ccc1C | 63%
Cc1ccc(NC(c2cccc(Cl)c2)c2nnc(-c3ccccc3)o2)cc1F (stereo not drawn) | 90%
COc1cccc(C(=O)Nc2ccccc2-c2nnc(-c3ccc(C(C)(C)C)cc3)o2)c1 | 71%
CCCCC1CCC(C(=O)N2CC(=O)Nc3ccc(F)cc3C2c2ccc(F)cc2)CC1 (stereo not drawn) | 77%
c1ccc(-n2nc3ccc4nonc4c3n2)cc1 | 104%
CCCCn1cc2c(c1-c1ccc(Cl)cc1)c(=O)n(C)c(=O)n2C | 83%
Cc1ccc(OCc2nc3ccccc3n2CCOc2ccc(Cl)cc2)cc1 | 26% (active)
COC(=O)C1CCN(S(=O)(=O)c2ccc(OC)cc2)CC1 | 102%
O=c1c2ccccc2n(Cc2cccc(Cl)c2)c(=O)n1CCc1ccccc1 | 39% (active)
CCOc1ccc(CNC(=O)CS(=O)(=O)c2cccc3nsnc23)cc1 | 126%
CCOc1ccc(CCNC(=O)Cn2nnc(-c3ccccc3)n2)cc1OCC | 98%
O=C(O)c1ccc(Cn2cnc3cccnc32)cc1 | 55%
COc1ccc(C2=C(C)C(=NCc3ccc(OC(C)C)cc3)NS2(=O)=O)cc1 | 86%
CCCN(CCC)C(=O)CSc1c2c(nc3ccc(Cl)cc13)CCCC2 | 52%
COc1ccc(NC(=O)CCS(=O)(=O)c2nc(-c3cccs3)cc(C(F)(F)F)n2)cc1OC | 100%
Cc1ccc(COc2ccc3oc(-c4ccccc4)c(C(=O)O)c3c2)cc1 | 54%
O=C(CCCCCn1c(=O)c2sccc2n(Cc2ccc(Cl)cc2)c1=O)NCc1ccc2c(c1)OCO2 | 86%
CCOC(=O)C1CCN(C(=O)c2cc3sc(C)cc3n2C)CC1 | 89%
COc1ccc(-c2nc3sc(CCNS(=O)(=O)c4ccccc4)c(C)n3n2)cc1 | 57%
O=C(CN(C(=O)c1csnn1)c1ccccc1)NCc1ccc2c(c1)OCO2 | 114%
COc1cc(OC)c(NC(=O)CCCn2nc(C)c3c(C)n(-c4ccccc4)nc3c2=O)cc1Cl | 0% (active)
O=C(Nc1ccc(F)cc1F)c1cc(CN2CCOCC2)on1 | 69%
CCOc1ccc(C2Nc3c(C)cccc3-c3cc(C)nn32)cc1 (stereo not drawn) | -14% (active)
COC(=O)C1CCN(S(=O)(=O)c2cc3c4c(c2)C(C)C(=O)N4CCC3)CC1 (stereo not drawn) | 125%

Source: PubChem BioAssay AID463173 (ICCB-Longwood Screening Facility, Harvard Medical School, 2010)
